Among the data in the supplement of paper PMC10681739 are ETS1 binding intensity values, retold here.

In assay [1] the target is T1, ETS1 (UniProt P14921).
T1 sequence: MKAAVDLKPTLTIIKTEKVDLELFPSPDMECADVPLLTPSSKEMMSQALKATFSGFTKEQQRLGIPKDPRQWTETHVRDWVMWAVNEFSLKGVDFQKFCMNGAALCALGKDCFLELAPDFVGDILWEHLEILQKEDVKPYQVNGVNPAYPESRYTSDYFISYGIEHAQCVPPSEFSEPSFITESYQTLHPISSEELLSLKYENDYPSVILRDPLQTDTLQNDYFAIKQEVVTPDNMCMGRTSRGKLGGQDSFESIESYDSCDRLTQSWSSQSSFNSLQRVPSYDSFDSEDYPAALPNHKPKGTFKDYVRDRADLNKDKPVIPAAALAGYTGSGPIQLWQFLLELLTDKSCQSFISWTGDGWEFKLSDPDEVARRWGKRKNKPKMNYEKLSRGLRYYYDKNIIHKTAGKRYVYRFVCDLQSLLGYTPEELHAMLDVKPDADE
The assay can be described thus: ETS1 binding intensity (PBM fluorescence), ETS1 alone (arbitrary fluorescence units); higher = stronger binding. The following applies: ETS1 concentration 1 nM; RUNX1 concentration 0 nM.

Assay [2] deals with T1, ETS1. The assay can be described thus: ETS1 binding intensity (PBM fluorescence) in presence of RUNX1, normalised to ETS1-only experiment (arbitrary fluorescence units); higher = stronger binding. The conditions noted are these: ETS1 concentration 1 nM; RUNX1 concentration 25 nM.

For the sequence CCAGAGCAGGATGTTCTGCTGTGGCTAGATAAGCCC, the ETS1 binding intensity amounted to 907 with ETS1 [1] and 916 with ETS1 [2].
For TGCCGGAAGCCCGCCAGGCACAGGACCCGCAGGGGT, the ETS1 binding intensity in the assay with ETS1 [1] worked out at 588; with ETS1 [2], 545.
Take CCGACCTTAACGACATCCTGCGGCTCAGCGTGGAGG: the ETS1 binding intensity with ETS1 [1] worked out at 489; with ETS1 [2], 437.
The matching figures for GAGAGCTGAGCGGAAGCTCAGCTGTGGGGCTGGTTG: 1740 and 1990.
Consider GCTACGGGTTCCCCGGATGGAGCCGCAGTCCGGCCG, for which the ETS1 binding intensity was found to be 858 in the assay with ETS1 [1] and 715 with ETS1 [2].
In the case of GAAAGCACGTGTTTCCTGCGGCTGCACCCCAGCACC, the ETS1 binding intensity with ETS1 [1] is 479; with ETS1 [2] it was 386.
The corresponding values for GGCAGGCAGCAGAGGAAACCACCCCCACCCACTCCC are 1420 and 1640.
The corresponding values for AGCACAGGTTCCCAGGAAATGTGGGTTGAACAAGGC are 1250 and 1250.
In the case of GGCCGGAAGCGCTCTCGTTGGCCCTGCGGCGCTGGA, the ETS1 binding intensity stood at 2120 with ETS1 [1] and 2800 in the assay with ETS1 [2].
With CTTCGCCGCTTCCAGGAAGGGCCACAACGGCCGTCG, the figures for the ETS1 binding intensity in the assay with ETS1 [1] and in the assay with ETS1 [2] were 563 and 483, respectively.
Turning to CCATTTCCTGATTCTAATGTTCATCAACCACTTTTG, the ETS1 binding intensity is 504 in the assay with ETS1 [1] and 397 with ETS1 [2].
The matching figures for GGAGTGAGGAGGAAGCGGAGGCGAGACCGCGCTCAA: 464 and 399.
Turning to CCGAGCCGGCCTCTTCCGCCGCAAGTCCCTCCCCAA, the ETS1 binding intensity was determined as 548 with ETS1 [1] and 428 with ETS1 [2].
The corresponding values for AATGGCGGGAAGTAAGAGGAATGTGGGCCTGACTGC are 499 and 386.
The corresponding values for CAGCTTCCGGGCTAATTAGCAGTCGCGGTGTGCCGC are 413 and 450.
The corresponding values for CTGTGGCCTAGAAGCTTCCTGCCGCAGCTCTGAGGA are 534 and 505.
Regarding GGAACGGAGGCGGAAGGGGCCCTGCGGCGACGACGT, the ETS1 binding intensity with ETS1 [1] came to 679; with ETS1 [2], 1070.
The matching figures for TGAGGAAGTGTAAGTCACAATAAGAAGCCACATATA: 564 and 519.
The matching figures for AAAGGGCAGACTTCCCTGCCCACATCTCTGCTCCTG: 462 and 359.
The corresponding values for TCCAGGATGTGCTGAACCTCCAGAAACCACCGGCTT are 436 and 684.
On to GGCTTGCCAAGAGGAAATTTGAAGCCACAATAACAT, for which the ETS1 binding intensity in the assay with ETS1 [1] was 808; with ETS1 [2] it was 951.
As for GTGACCCAATACTTCCTGCCACAATACTGAGAACTC, the values for the ETS1 binding intensity with ETS1 [1] and in the assay with ETS1 [2] were 841 and 702, respectively.
As to ACGTCTTTATTTATCCTGTGGCTTCCCGACCCCCAC, the ETS1 binding intensity with ETS1 [1] is 537; with ETS1 [2], 576.
As to TTTATCCTTATTTCCTGGCTTCGCCCACAAGCACAG, the ETS1 binding intensity with ETS1 [1] came out at 599; with ETS1 [2], 625.
The corresponding values for CCTCCTCTTCCTCCCCACTCTGCACATGCGGCTGGG are 520 and 344.
The corresponding values for CTGGGGCTGAGGGAGGGATGTGGTGGGGCCCAGGCT are 411 and 521.
Turning to ACAGGAAGTGAGGCTGTGAGGAGTTTGTGGTGTGTA, the ETS1 binding intensity turned out to be 2080 with ETS1 [1] and 4960 in the assay with ETS1 [2].
The corresponding values for ATTCTGCATCCTGTGCTCTTTCCATGAGACCACAAA are 448 and 754.
As for TGAATCATCCTGAGTTACCCGTTCTGTAACCGCCCC, the ETS1 binding intensity is 490 with ETS1 [1] and 517 with ETS1 [2].
The matching figures for GTCGTCAGCGTCTTCCTGTCAGCGGTCGGCAGAGCC: 706 and 562.
For ACACCACTCAGGAAGACAAAGCCACACCTCACACCG, the values for the ETS1 binding intensity with ETS1 [1] and with ETS1 [2] were 487 and 440, respectively.
Consider CTCGGCGCGACGGATATTCCCGTGACCGCCGGGTTC, for which the ETS1 binding intensity with ETS1 [1] worked out at 672; in the assay with ETS1 [2], 920.
As for ACACCGCTCAGGAAGACAAAGCCACACCTCACACCA, the ETS1 binding intensity with ETS1 [1] came out at 443; with ETS1 [2] it was 358.
The matching figures for GCGCGCTTCCGCCTTCATGCTAGCAACGCCCGCAGT: 566 and 560.
Take CAGAGGCCCGGCCTCTTCCGCCACAACTCCGGCCCG: the ETS1 binding intensity stood at 492 with ETS1 [1] and 356 with ETS1 [2].
The matching figures for GGCCTTCTGCCTACATCCTGCGGCGCCCGCGACCCG: 679 and 593.
With GGTGTTAGTAGTCAAGGAAGTGGTCACCCTTGACAG, the results for the ETS1 binding intensity with ETS1 [1] and with ETS1 [2] were 1010 and 2150, respectively.
On to GCAGGAAATGACGTCAGACCTCACTGCGGGTCTGAG, for which the ETS1 binding intensity with ETS1 [1] came out at 853; with ETS1 [2], 1010.
GTAAAAGGAAGTAAAGGCTTGGCCGGGCGCGGTGGC: the results for the ETS1 binding intensity with ETS1 [1] and with ETS1 [2] were 569 and 411, respectively.
The corresponding values for ATGCAGAAGCTACAGGAAGAAGCCGCAGGCCAAGCT are 844 and 1120.
The matching figures for ACAGGAAGTCAGCTGAGTACCGAGCAAGCCGCATGC: 1770 and 2090.
Consider GGCAGGAGCTTCCGGCTCAGCCCTGCGGCCTGTGCC, for which the results for the ETS1 binding intensity in the assay with ETS1 [1] and in the assay with ETS1 [2] were 498 and 768, respectively.
For AACAGCTTTTGTCCAGGATGTGGCTTCATAGCCTTG, the ETS1 binding intensity was 1650 with ETS1 [1] and 2340 with ETS1 [2].
The matching figures for AATATAGGAAGTGTCAGCTAGGGAACTCAACCACAA: 496 and 382.
Regarding CTTCAGGGGTGGGGCTTCCTGCCGCAGAGCCGCCTT, the ETS1 binding intensity in the assay with ETS1 [1] is 543; with ETS1 [2], 557.
On to GCGCGGCTCAGGAAGCGACGCGGTTCAGGGAGCGAA, for which the ETS1 binding intensity with ETS1 [1] came to 707; with ETS1 [2], 577.
The corresponding values for ACCCTCTTTCCGGTGGAAAGCTGCGGCCTCCCAGAG are 464 and 380.
Take TGACTCACCTTCCTGTAGGTTGGTTTTCTGCATATC: the results for the ETS1 binding intensity with ETS1 [1] and with ETS1 [2] were 472 and 308, respectively.
As for GTGCCACTGAGAGGAAGGGGGCAACCACAGTGGGAG, the ETS1 binding intensity with ETS1 [1] was determined as 367; with ETS1 [2] it was 590.
As for GAGGTTGGGAAGTTCTTCCTTTGGTCTGACCACAGT, the ETS1 binding intensity was found to be 453 with ETS1 [1] and 596 with ETS1 [2].
The matching figures for GGGGCCCCGGATGCACTGAGCGGCTGCGGCGCGGCT: 613 and 642.
As for TGATGCAGGAAGGGGTGGAGTCACCACAGGAGGTAG, the ETS1 binding intensity turned out to be 827 with ETS1 [1] and 952 with ETS1 [2].
Turning to GAGCACATTTCCTTTTGCTTCCAGATACCACAGTGA, the ETS1 binding intensity amounted to 445 in the assay with ETS1 [1] and 412 in the assay with ETS1 [2].
The corresponding values for GAAGCTACTCTGGTTTCCTGTGGTTTTCTGAGCACT are 597 and 1320.
The corresponding values for GGAGCAGGAAGCGTCGCCGGGGGGCCCACAAGGGTA are 528 and 614.
The corresponding values for GGTGCCAAGGGCAGAGGATGTGGTGAGGTGTGGAGG are 999 and 4410.
Turning to TAAATACCTCACAGGAAATTTGAGGTTGGATGAGAT, the ETS1 binding intensity was 2010 in the assay with ETS1 [1] and 2320 in the assay with ETS1 [2].
Take TGAGCCCCAGCAAGGGGAAGTGGTTAACCCAGGGTC: the ETS1 binding intensity was 709 with ETS1 [1] and 1960 with ETS1 [2].
The matching figures for GCAGCCAGGGTAGGAAGTGGTAAGACCTCCCTGTGA: 893 and 1230.
The matching figures for GGTCTGGAGGATGTTTGCAGCTGCTGTGGGTGGTGG: 586 and 530.
The corresponding values for CTTCCTTCCCTTCCTTCTGCTCCCTCCCACAGCCGC are 519 and 436.
With CTCCCCCCACGACTTCCCTCTGTGGCCCCGGGCCGC, the figures for the ETS1 binding intensity with ETS1 [1] and with ETS1 [2] were 677 and 645, respectively.
The matching figures for GGGGCAGGAAACAGCGTCCTGCGCGGGTAGCCCCTG: 775 and 918.
The matching figures for CAGTCAGACGGAAGCCCGGCTTCTGTGGTGCCTGCC: 459 and 473.
The corresponding values for GGGCTTCAGCGGATGAACAAGGTTACCACGGGGAGT are 459 and 504.
In the case of ACCTCTTCCGAGACCCAAAATGCGCGGTCTGGAGAG, the ETS1 binding intensity with ETS1 [1] is 448; with ETS1 [2], 328.
AATTCCCAGGAAGCACTCGGCAGCCACAAACTGATG: the ETS1 binding intensity was determined as 539 with ETS1 [1] and 483 with ETS1 [2].
The corresponding values for CTCTTCTTCAGGGTTTCCTGTGGGTACACTGAGAAC are 604 and 602.
For TCACTCCTCTTCCTTCCTGCCACCCACAGGGTCAGC, the ETS1 binding intensity with ETS1 [1] worked out at 532; with ETS1 [2] it was 378.
The matching figures for GCCCCTCTTCCTGACTCACACAACCGCCTCTAGTCT: 457 and 330.
For the sequence GACGGGATGTAGGTTTTCAGCCGTGGCCACAGGAGA, the ETS1 binding intensity turned out to be 496 in the assay with ETS1 [1] and 559 with ETS1 [2].
